Source: PubChem BioAssay (EPA / NIEHS)
Results filed as inconclusive are left out. The source made the active and inactive calls. How the source made its calls, unless noted: active means hit-call score of the fitted dose curve at least 0.9, where 1 is the maximum; inactive means score below 0.9.

Legend:
[1] = read-out: Interleukin-1 alpha (IL1a), IL1A (gene 3552); assay: BSK_LPS_IL1a: BioMAP Diversity Plus: LPS Assay for Interleukin-1 alpha (IL1a) Biomarker Activity (AID 2283080); details: primary human HUVEC with PBMC; actives raise or lower the signal
In short: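 Primary human HUVEC and PBMC co-culture stimulated with LPS is dosed and harvested at 24 h. Both increases and decreases in ELISA-measured IL-1a are scored relative to DMSO.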

[2] = read-out: Monocyte Chemoattractant Protein-1 (MCP1), CCL2 (gene 6347); assay: BSK_LPS_MCP1: BioMAP Diversity Plus: LPS Assay for Monocyte Chemoattractant Protein-1 (MCP1) Biomarker Activity (AID 2283081); details: primary human HUVEC with PBMC; actives raise or lower the signal;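 on AC50: secreted MCP-1 protein quantified by ELISA in culture supernatant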
In short: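 Values derive from bidirectional fitting against DMSO of ELISA-measured MCP-1 in a human primary endothelial and mononuclear cell co-culture, 24 h after chemical addition under LPS activation.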

[3] = BSK_LPS_PGE2: BioMAP Diversity Plus: LPS Assay for Prostaglandin E2 (PGE2) Biomarker Activity (AID 2283082); details: primary human HUVEC with PBMC; actives raise or lower the signal;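 on AC50: secreted prostaglandin E2 measured by ELISA in LPS-stimulated co-culture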
In short: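 HUVEC plus PBMC co-culture stimulated with LPS; secreted PGE2 quantified by ELISA 24 h after chemical dosing. Activity fitted bidirectionally against DMSO as negative control and baseline; parallel SRB total-protein staining served as cytotoxicity check.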

[4] = read-out: Macrophage colony-stimulating factor (MCSF), CSF1 (gene 1435); assay: BSK_LPS_MCSF: BioMAP Diversity Plus: LPS Assay for Macrophage colony-stimulating factor (MCSF) Biomarker Activity (AID 2283083); details: primary human HUVEC with PBMC; actives raise or lower the signal
In short: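 Bidirectional fit versus DMSO of ELISA-measured M-CSF in co-cultured human umbilical vein endothelial cells and PBMC, sampled 24 h after dosing.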

[5] = read-out: Tissue Factor, F3 (gene 2152); assay: BSK_LPS_TissueFactor: BioMAP Diversity Plus: LPS Assay for Tissue Factor Biomarker Activity (AID 2283084); details: primary human HUVEC with PBMC; actives raise or lower the signal
In short: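 Read-out: CD142 ELISA, 24 h. System: LPS-driven human endothelial/PBMC co-culture. Analysis: up- or down-signal fitted against DMSO.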

[6] = read-out: Tumor necrosis factor (Homo sapiens) (UniProt P01375); assay: BSK_LPS_TNFa: BioMAP Diversity Plus: LPS Assay for Tumour Necrosis Factor alpha (TNFa) Biomarker Activity (AID 2283085); details: primary human HUVEC with PBMC; actives raise or lower the signal
In short: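 Human umbilical vein endothelial cells co-cultured with PBMC were exposed to test chemical and TNFa measured by ELISA 24 h after dosing. Bidirectional curve fitting was done relative to DMSO as negative control and baseline.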

[7] = read-out: Vascular cell adhesion molecule 1 (VCAM1), VCAM1 (gene 7412); assay: BSK_LPS_VCAM1: BioMAP Diversity Plus: LPS Assay for Vascular cell adhesion molecule 1 (VCAM1) Biomarker Activity (AID 2283086); details: primary human HUVEC with PBMC; actives raise or lower the signal
In short: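 Human umbilical vein endothelial cells co-cultured with peripheral blood mononuclear cells under LPS stimulation were exposed to test chemical for 24 h. VCAM-1 levels were then measured by ELISA, with bidirectional curve fitting relative to DMSO as negative control and baseline.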

[8] = read-out: CD38, CD38 (gene 952); assay: BSK_SAg_CD38: BioMAP Diversity Plus: SAg Assay for CD38 Biomarker Activity (AID 2283087); details: primary human HUVEC with PBMC; actives raise or lower the signal
In short: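 Fluorescence ELISA of cell-surface CD38 served as the read-out, with either increase or decrease fitted against DMSO controls. Cells were a human umbilical vein endothelium plus PBMC co-culture under SEB/TSST-1 stimulation, measured 24 h after dosing.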

[9] = read-out: CD40, CD40 (gene 958); assay: BSK_SAg_CD40: BioMAP Diversity Plus: SAg Assay for CD40 Biomarker Activity (AID 2283088); details: primary human HUVEC with PBMC; actives raise or lower the signal
In short: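 Endpoint derived by fitting increases or decreases versus DMSO controls. CD40 is detected by fluorescence ELISA in a human vascular co-culture of endothelium and PBMC at 24 h.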

[10] = read-out: CD69, CD69 (gene 969); assay: BSK_SAg_CD69: BioMAP Diversity Plus: SAg Assay for CD69 Biomarker Activity (AID 2283089); details: primary human HUVEC with PBMC; actives raise or lower the signal;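 on AC50: cell surface CD69 protein quantified by ELISA with fluorescence detection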
In short: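 Endothelial/PBMC co-culture; chemical added; 24 h incubation; CD69 ELISA with fluorescence detection; bidirectional fit vs DMSO.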

[11] = read-out: Monocyte Chemoattractant Protein-1 (MCP1), CCL2 (gene 6347); assay: BSK_SAg_MCP1: BioMAP Diversity Plus: SAg Assay for Monocyte Chemoattractant Protein-1 (MCP1) Biomarker Activity (AID 2283090); details: primary human HUVEC with PBMC; actives raise or lower the signal
In short: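 MCP-1 levels in the endothelial–PBMC SAg co-culture were quantified by ELISA at 24 h post-dosing; both increases and decreases versus DMSO scored. Cytotoxicity monitored by SRB total protein in parallel cultures.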

[12] = read-out: Monokine induced gamma interferon (MIG), CXCL9 (gene 4283); assay: BSK_SAg_MIG: BioMAP Diversity Plus: SAg Assay for Monokine induced gamma interferon (MIG) Biomarker Activity (AID 2283092); details: primary human HUVEC with PBMC; actives raise or lower the signal
In short: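 Measures CXCL9 protein by ELISA in a human vascular primary-cell co-culture (umbilical vein endothelium with PBMC) 24 h after chemical addition. Activity is scored up or down from the DMSO control.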

[13] = BSK_SAg_PBMCCytotoxicity: PBMC Cytotoxicity Assessment in the BioMAP Diversity Plus: SAg Assay (AID 2283093); details: primary human HUVEC with PBMC;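 further: PBMC viability measured as Alamar Blue reduction fluorescence at 546/580 nm; fitted both ways against DMSO so a hit may be loss or gain of signal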;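 on AC50: PBMC superantigen activated with SEB plus TSST-1 one hour after compound addition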
In short: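 Compound added to 75,000 PBMC/well for 1 h; SEB and TSST-1 then added at 20 ng/mL final each; 90 h incubation; Alamar Blue 6 h; read 546/580 nm ex/em. Activity fitted bidirectionally relative to DMSO baseline.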

[14] = read-out: Interleukin-8 (IL8), CXCL8 (gene 3576); assay: BSK_SAg_IL8: BioMAP Diversity Plus: SAg Assay for Interleukin-8 (IL8) Biomarker Activity (AID 2283094); details: primary human HUVEC with PBMC; actives raise or lower the signal
In short: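 Human umbilical vein endothelial cells co-cultured with peripheral blood mononuclear cells; IL-8 measured by ELISA 24 h after chemical dosing. Bidirectional concentration-response fitting used DMSO as negative control and activity baseline.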

[15] = BSK_SAg_Proliferation: Cell Proliferation Assessment in the BioMAP Diversity Plus: SAg Assay (AID 2283095); details: primary human HUVEC with PBMC;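 further: relative cell number as total protein by SRB absorbance in sub-confluent culture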
In short: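 Human umbilical vein endothelial cells co-cultured with peripheral blood mononuclear cells; total protein measured by sulforhodamine B staining (0.1% SRB after 10% TCA fixation), absorbance at 560 nm, at 96 h. Bidirectional fit against DMSO baseline.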

[16] = BSK_SAg_SRB: Viability Assessment in the BioMAP Diversity Plus: SAg Assay (AID 2283096); details: primary human HUVEC with PBMC;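 further: cells read one day after compound addition; hits may be either gain or loss of signal compared with DMSO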
In short: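 Total protein by sulforhodamine B staining, 24 h after dosing, in HUVEC–PBMC co-culture; DMSO-referenced bidirectional fitting.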

[17] = read-out: E-selectin (Homo sapiens) (UniProt P16581); assay: BSK_SAg_Eselectin: BioMAP Diversity Plus: SAg Assay for Eselectin Biomarker Activity (AID 2283091); details: primary human HUVEC with PBMC; actives raise or lower the signal
In short: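 Endpoint values derive from bidirectional fitting relative to DMSO, using ELISA-measured E-selectin in a human vascular co-culture (umbilical vein endothelium plus PBMC) sampled 24 h after dosing.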

[18] = target: human CYP19A1, CYP19A1 (gene 1588) (UniProt P11511); assay: NVS_ADME_hCYP19A1: NovaScreen (NVS) CYP450-related Enzyme Activity (ADME) Assay for human CYP19A1 (AID 2283098; active means hit-call score of the fitted dose curve at least 0.9, where 1 is the maximum)
In short: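 Biochem, cell-free; recombinant enzyme + specific substrate; fluorescence intensity at 0.5 h post-dose; 10 uM duplicate primary, conc. series for actives; acetonitrile = negative control/baseline; positive and negative controls on every plate.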

Measured: AC50

Sequence of Tumor necrosis factor (Homo sapiens) (P01375 whole entry, looked up): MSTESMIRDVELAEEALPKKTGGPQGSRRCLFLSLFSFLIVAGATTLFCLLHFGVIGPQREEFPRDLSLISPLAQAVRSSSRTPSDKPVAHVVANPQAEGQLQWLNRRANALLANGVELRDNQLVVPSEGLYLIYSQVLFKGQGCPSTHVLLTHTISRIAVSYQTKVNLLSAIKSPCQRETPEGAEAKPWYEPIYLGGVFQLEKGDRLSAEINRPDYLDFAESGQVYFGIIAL
Sequence of E-selectin (Homo sapiens) (P16581 whole entry, looked up): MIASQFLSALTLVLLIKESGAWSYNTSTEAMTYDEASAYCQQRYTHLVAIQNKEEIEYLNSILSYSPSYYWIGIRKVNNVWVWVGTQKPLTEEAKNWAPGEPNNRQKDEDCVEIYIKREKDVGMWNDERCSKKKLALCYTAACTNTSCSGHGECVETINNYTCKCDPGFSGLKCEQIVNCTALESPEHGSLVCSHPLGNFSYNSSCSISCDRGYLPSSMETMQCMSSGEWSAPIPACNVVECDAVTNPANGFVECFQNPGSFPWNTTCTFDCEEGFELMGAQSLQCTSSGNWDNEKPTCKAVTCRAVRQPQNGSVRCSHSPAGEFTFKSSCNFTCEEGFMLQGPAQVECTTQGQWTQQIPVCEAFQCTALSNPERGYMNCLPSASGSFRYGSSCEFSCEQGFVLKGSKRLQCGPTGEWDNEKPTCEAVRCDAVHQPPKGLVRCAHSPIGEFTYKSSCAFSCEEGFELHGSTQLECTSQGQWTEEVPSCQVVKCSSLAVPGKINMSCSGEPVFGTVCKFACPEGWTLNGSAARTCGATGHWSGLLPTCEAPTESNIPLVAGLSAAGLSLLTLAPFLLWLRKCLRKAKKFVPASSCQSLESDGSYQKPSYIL
Sequence of human CYP19A1, CYP19A1 (gene 1588) (P11511 whole entry, looked up): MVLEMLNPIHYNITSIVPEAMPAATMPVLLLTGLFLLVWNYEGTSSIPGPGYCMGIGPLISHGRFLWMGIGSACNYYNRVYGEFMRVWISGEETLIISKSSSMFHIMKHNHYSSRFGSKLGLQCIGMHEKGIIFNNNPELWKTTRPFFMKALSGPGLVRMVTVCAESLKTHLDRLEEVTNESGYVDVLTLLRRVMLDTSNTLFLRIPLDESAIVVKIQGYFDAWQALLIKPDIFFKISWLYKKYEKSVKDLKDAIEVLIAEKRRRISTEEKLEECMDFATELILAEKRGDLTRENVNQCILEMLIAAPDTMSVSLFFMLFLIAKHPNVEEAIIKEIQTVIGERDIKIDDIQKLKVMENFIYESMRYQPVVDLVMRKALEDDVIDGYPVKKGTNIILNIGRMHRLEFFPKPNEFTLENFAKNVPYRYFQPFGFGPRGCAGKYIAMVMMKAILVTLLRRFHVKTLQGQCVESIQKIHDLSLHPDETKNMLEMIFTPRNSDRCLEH

NCCO
not listed: [17] | [18]
inactive: all other assays above

NCC1(Cc2noc(=O)[nH]2)CCCCC1
not listed: [17] | [18]
inactive: all other assays above

CC(=O)Oc1ccccc1C(=O)O
active: [3] 3.25 µM
not listed: [17] | [18]
inactive: all other assays above

C=CCOC(=O)c1ccccc1C(=O)OCC=C
not listed: [13] | [18]
inactive: all other assays above

CC1(C)CC(N=C=O)CC(C)(CN=C=O)C1 (centres undefined)
not listed: [13] | [18]
inactive: all other assays above

Nc1ccccc1N
active: [3] 10.9 µM | [4] 3.97 µM | [7] 11.2 µM
not listed: [17] | [18]
inactive: all other assays above

CCOC(=O)C(C)(C)Oc1ccc(Cl)cc1
not listed: [17] | [18]
inactive: all other assays above

COC(=O)c1ccc(O)cc1
active: [3] 1.34 µM
not listed: [17] | [18]
inactive: all other assays above

CCCCCCOCCO
not listed: [17] | [18]
inactive: all other assays above

Cc1c(C(=O)O)c(O)cc2c1C(=O)c1c(O)c([C@@H]3O[C@H](CO)[C@@H](O)[C@H](O)[C@H]3O)c(O)c(O)c1C2=O
not listed: [13]
inactive: all other assays above

C[Si]1(C)O[Si](C)(C)O[Si](C)(C)O[Si](C)(C)O1
not listed: [13] | [18]
inactive: all other assays above

O=[N+]([O-])C(CO)(CO)CO
active: [15] 17.8 µM
not listed: [13] | [17] | [18]
inactive: all other assays above

Oc1ccc2ccccc2c1N=Nc1ccccc1
active: [3] 2.4 µM | [6] 1.98 µM | [15] 12.2 µM
not listed: [17] | [18]
inactive: all other assays above

Cc1ccccc1Cl
not listed: [13] | [17] | [18]
inactive: all other assays above

Cc1ccc(N(C)C)cc1
not listed: [13] | [17] | [18]
inactive: all other assays above

Nc1nc(N)c2nc(CNc3ccc(C(=O)N[C@@H](CCC(=O)O)C(=O)O)cc3)cnc2n1
active: [15] 3.22 µM
not listed: [13] | [17] | [18]
inactive: all other assays above

COc1cc(-c2nc(NC(=O)c3cc4cc(C)cc(C)c4n3CC(=O)O)sc2CCC2CCCCC2)c(OC)cc1Cl
active: [1] 4.69 µM | [2] 3.25 µM | [3] 3.97 µM | [4] 4.31 µM | [5] 6.36 µM | [6] 10 µM | [7] 5.07 µM | [8] 3.43 µM | [9] 3.21 µM | [10] 3.95 µM | [11] 2.78 µM | [12] 4.63 µM | [13] 16.9 µM | [14] 16.9 µM | [15] 3.49 µM | [16] 3.85 µM
